Consider 35 compounds from PubChem BioAssay.

Structures are written as SMILES. Calls of active or inactive are those of the source. Rule as the data show it: active = inhibition above about 28%; inactive = the rest.

A short description of this assay: StAR promoter reporter inhibitors, counter-screen for LRH-1 inverse agonist project, cell-based, luminescence, high throughput (AID 651611). The settings on record: StAR promoter luciferase reporter counterscreen, at 3.6 µM, stronger effect = higher value. In general terms: A counterscreen serves to expose hits that act by an unwanted route or on another target.
On to `On1ccccc1=S`, for which the inhibition was 86.8% (active).
The figure for `COc1ccc(CCNC(=O)CSc2nnc(CNc3ccc(Cl)cc3)o2)cc1OC` is 1.3% (inactive); for `Cc1cc(NCCCCCCCNc2cc(C)nc3cc([N+](=O)[O-])ccc23)c2ccc([N+](=O)[O-])cc2n1` it is -0.67% (inactive).
Take `CC(Cl)C(=O)Nc1ncc(C(F)(F)F)cc1Cl` (stereo not given): the inhibition is 13.3% (inactive).
`CCN1CCN(c2ccc(S(=O)(=O)N3CCCCC3)cc2NC(=O)/C=C/c2ccc([N+](=O)[O-])cc2)CC1`: the inhibition is 0.06% (inactive).
Regarding `CC1CCCC(C)N1C(=O)COC(=O)Cc1ccc(F)cc1` (stereo not given), the inhibition is -0.44% (inactive).
For `Cc1c(Cl)cccc1NC(=O)CSc1sc2c(O)cc(=O)[nH]c2c1C#N`, the inhibition was -3.35% (inactive).
For `Cc1cccc(-c2cc(NCCc3cccnc3)n3nccc3n2)c1`, the inhibition was 14.2% (inactive).
The result for `CC(=O)N1CCN(c2ccccc2NC(=O)c2cc3ccccc3o2)CC1` reads 9.44% (inactive); that for `Cc1ccc(-c2csc(NC(=O)c3ccc([N+](=O)[O-])o3)n2)cc1`, 3.07% (inactive).
`CC(=O)N1c2ccc(S(=O)(=O)N3CCC(C(=O)Nc4cccc(C)n4)CC3)cc2CC1C` (stereo not given): the inhibition is 18% (inactive).
As to `CCn1cc(Br)c(C(=O)Nc2ccccc2C(=O)OC)n1`, the inhibition is 7.57% (inactive).
Consider `O=C(C(=Cc1ccccc1)CN1CCCCC1)c1ccccc1`, for which the inhibition was 36.4% (active).
The result for `CCOc1ccc(OCCC(=O)OCC(=O)Nc2ccc3c(c2)OCCO3)cc1` reads -6.27% (inactive); that for `O=C(CN1C(=O)NC2(CCCC2)C1=O)NCCc1ccc(F)cc1`, 15.3% (inactive).
In the case of `COc1ccc(/C=C/C(=O)c2cc(F)ccc2OC(=O)c2ccccc2C)cc1OC`, the inhibition was 52.9% (active).
Regarding `Cc1c(NC(=O)C(C)OC(=O)c2ccc([N+](=O)[O-])s2)c(=O)n(-c2ccccc2)n1C` (stereo not given), the inhibition is 20% (inactive).
Consider `O=C(c1ccccc1Br)N1CCN(c2ccc([N+](=O)[O-])c(N3CCOCC3)c2)CC1`, for which the inhibition was 8.23% (inactive).
In the case of `COc1ccc(NC(=O)CSc2n[nH]c(-c3ccccn3)n2)cc1`, the inhibition was 2.28% (inactive).
As to `CCCCNC(=O)CSc1nc2ccc(NC(=O)CSc3nnc(COc4ccccc4C)n3C)cc2s1`, the inhibition was 2.43% (inactive).
The result for `COc1cc2oc(-c3ccc(O)cc3)cc(=O)c2c(O)c1OC` reads 7% (inactive); that for `O=C(Nc1ccc(N2CCN(Cc3ccccc3F)CC2)cc1)c1ccc([N+](=O)[O-])o1`, 28.7% (active).
Consider `CCn1c2ccccc2c2cc(/C=N/n3c(-c4cc(C)[nH]n4)n[nH]c3=S)ccc21`, for which the inhibition is 11.8% (inactive).
The result for `Nc1nc2ccccc2n1/N=C/c1ccc([N+](=O)[O-])s1` reads -0.84% (inactive).
As to `CC1(C)Cc2ccccc2-c2nnnn21`, the inhibition is 3.18% (inactive).
For the compound `CN1CCN(c2nc(-c3ccccc3O)nc3ccccc23)CC1`, the inhibition is 5.26% (inactive).
Regarding `COc1cc(C(=O)NC2CCN(C)CC2)ccc1Nc1ncc2c(n1)N(CCc1ccccc1)CCC(=O)N2C`, the inhibition was 63.2% (active).
As for `Cc1cc2oc(C(=O)NCc3ccncc3)c(C)c2cc1C`, the inhibition is -3.56% (inactive).
Take `O=C(CCl)Nc1ccc2c(c1)OCO2`: the inhibition is 37.1% (active).
Consider `O=C(NCc1cccnc1)c1cccc2c1C(=O)N(C1CCCCC1)C2`, for which the inhibition is 12.8% (inactive).
Consider `COC(=O)CC1(C(=O)OC)Oc2ccc(Br)cc2C(=O)N1c1cc(Cl)c(Cl)cc1Cl` (stereo not given), for which the inhibition is 12.1% (inactive).
The figure for `O=C(Nc1cccc2ccccc12)c1ccc([N+](=O)[O-])o1` is 27.4% (inactive); for `Cc1ccc2c(c1)N(C)/C(=C/c1cccc[n+]1C)S2` it is 28% (active); for `O=C(NCC1CCCO1)c1ccc(NC(=O)c2cccc([N+](=O)[O-])c2)cc1` (stereo not given) it is 3.83% (inactive).
`CC(C(=O)N1CCCc2c1c(=O)oc1ccc(O)cc21)N1CCc2ccccc2C1` (stereo not given): the inhibition was 3.35% (inactive).

The term inhibition denotes the drop in the measured response relative to a control, in per cent.
